Reference: PubChem BioAssay (NCATS)
Records with an inconclusive call do not appear. Active and inactive are the calls of the source. Calls follow the shape of the dose curve; as a rule, active = well fitted curve in the direction sought with a large enough effect; inconclusive = small, poorly fitted or top-dose-only effect, or another doubt; inactive = no such curve, though single readings can be large; an effect the other way counts as inactive or inconclusive.

Experiments:
[1] = Cellular Toxicity (caspase-3) NIH 3T3 (AID 666);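 also: 0% = DMSO basal and 100% = 100 µM tamoxifen stimulation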
Summary of the method: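 Mouse NIH 3T3 fibroblasts (1000 cells/well) were treated with compound for 16 hr at 37°C in complete medium; caspase-3/7 activity was read by Caspase-Glo luminescence. Normalized to DMSO and 100 uM tamoxifen; AC50 from Hill fits.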

[2] = Cellular Toxicity (caspase-3) Renal Proximal Tubule (AID 667); conditions: renal proximal tubule cells; at 91.7 µM (top of the series), primary cells freshly taken from rat, solvent-only wells 0%, staurosporine 100% unless noted;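 also: cells exposed to compound for 16 hours at 37 °C before detection; 0% = DMSO basal and 100% = 10 µM staurosporine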
Summary of the method: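 Caspase-Glo 3/7 read-out, rat primary kidney proximal tubule cells. Compound exposure 16 h, 37 °C; detection after 1 h at RT. Activity scaled to DMSO and 10 uM staurosporine.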

[3] = target: Cytochrome P450 3A4 (Homo sapiens) (UniProt P08684); experiment: qHTS Assay for Activators of Cytochrome P450 3A4 (AID 885); also: nearly all actives have a fitted effect of over 65% in size
Summary of the method: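 Human CYP3A4 (20 nM) with Luciferin-PPXE at 25 uM (its KM) in 200 mM KPO4; 10 min compound preincubation, then NADPH regeneration and 60 min reaction at RT. Luciferin read by luminescence; normalized to 57 uM ketoconazole full inhibition.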

[4] = Cell Viability - LYMP2-001 (AID 921);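 also: 0% = DMSO only and full inhibition = tetraoctylammonium bromide control wells; nearly all actives have a fitted effect of over 70% in size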
Summary of the method: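 A lymphoblastoid cell line of human origin was treated with library compounds across a concentration series for 24 hours, and viable cell number was estimated from ATP-driven luciferase light output. Hill modeling gave AC50.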

[5] = MultiTox-Fluor Cytotoxicity Assay - LYMP1-001 - Dead Cells (AID 946);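 also: 0% = DMSO and 100% = tetraoctylammonium bromide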
Summary of the method: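 LYMP1-001 lymphoblastoid cells (2500/well) treated 16 h at 37 C. Dead-cell protease cleavage of bis-AAF-R110 read at Ex/Em 485/520. Normalized to DMSO and 15 uM tetraoctylammonium bromide; AC50 from Hill fits.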

[6] = MultiTox-Fluor Cytotoxicity Assay - LYMP1-001 - Live Cells (AID 947);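 also: 0% = DMSO only and full inhibition = tetraoctylammonium bromide control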
[7] = Cell Viability - LYMP1-002 - Assay at 16 hr (AID 948);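 also: 0% = DMSO alone and full effect = 92 µM tetraoctylammonium bromide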
Summary of the method: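 In this qHTS, lymphoblastoid LYMP1-002 cells (human) receive compounds for 16 hr at 37 C. Viability is taken from CellTiter-Glo ATP luminescence, and AC50 derives from standard Hill fits.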

[8] = MultiTox-Fluor Cytotoxicity Assay - LYMP1-002 - Live Cells (AID 955); also: % is scaled to controls: 0 for no effect and ±100 for the full control effect
Summary of the method: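 Human lymphoblastoid LYMP1-002 cells, 2500/well in complete medium, rested 5 hr at 37 C, then exposed to compounds for 16 hr at 37 C. Live-cell protease cleavage of GF-AFC read by fluorescence (Ex/Em 405/510) after 60 min at room temperature; AC50 from Hill fits.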

[9] = MultiTox-Fluor Cytotoxicity Assay - LYMP1-002 - Dead Cells (AID 960);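 also: 0% = DMSO and 100% = tetraoctylammonium bromide; nearly all actives have a fitted effect of over 60% in size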
Summary of the method: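 Human lymphoblastoid cells (LYMP1-002), 2500/well in complete medium, were exposed to compounds for 16 hr at 37 C. Dead-cell protease activity was read as bis-AAF-R110 fluorescence (Ex/Em 485/520), normalized to DMSO and 15 uM tetraoctylammonium bromide; AC50 from Hill fits.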

[10] = MultiTox-Fluor Cytotoxicity Assay - LYMP1-003 - Dead Cells (AID 961);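 also: 0% = DMSO and 100% = tetraoctylammonium bromide; nearly all actives have a fitted effect of over 70% in size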
Summary of the method: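 LYMP1-003 human lymphoblastoid cells (2500/well) exposed to compound 16 h at 37 C in complete medium; dead-cell protease read with bis-AAF-R110 fluorescence (Ex/Em 485/520) after 60 min at room temperature. Normalized to DMSO and 15 uM tetraoctylammonium bromide; AC50 from Hill fit.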

[11] = MultiTox-Fluor Cytotoxicity Assay - LYMP1-003 - Live Cells (AID 962);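 also: 0% = DMSO only and full loss = 92 µM tetraoctylammonium bromide; cytotoxic hits lower the live-cell protease signal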
Summary of the method: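 LYMP1-003 human lymphoblastoid cells (2500/well) in complete medium were preincubated 5 hr at 37 C, then exposed to compounds for 16 hr at 37 C. Live-cell protease cleavage of GF-AFC read by fluorescence (Ex/Em 405/510); AC50 from Hill fits.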

[12] = Cell Viability - LYMP1-003 - Assay at 24 hr (AID 963);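 also: plate controls were DMSO only for no effect and tetraoctylammonium bromide positive control for full effect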
Summary of the method: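 Human lymphoblastoid LYMP1-003 cells (2500/well) were rested 5 hr at 37 C, then exposed to compounds in complete medium for 24 hr at 37 C. Cellular ATP was quantified by CellTiter-Glo luminescence, and AC50 values came from Hill fits of concentration-response data.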

[13] = Cell Viability - LYMP1-003 - Assay at 40 hr (AID 964); also: % is scaled to controls: 0 for no effect and ±100 for the full control effect; nearly all actives have a fitted effect of over 60% in size
Summary of the method: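 Human lymphoblastoid LYMP1-003 cells, 2500/well in complete medium, rested 5 hr at 37 C, then exposed to compounds for 40 hr at 37 C. Viability read as intracellular ATP by CellTiter-Glo luminescence; AC50 from Hill fits of concentration-response data.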

[14] = Cell Viability - LYMP2-003 (AID 965);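 also: cells exposed to compounds for 24 h before reading; 0% = DMSO only and full effect = 92 µM tetraoctylammonium bromide; nearly all actives have a fitted effect of over 50% in size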
Summary of the method: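 qHTS, human lymphoblastoid line, 2500 cells/well, complete medium. 24 h drug, 37 C. ATP-based luminescent readout; Hill-fit AC50.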

[15] = Cell Viability - LYMP2-004 (AID 966);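 also: plate controls were DMSO only for no effect and tetraoctylammonium bromide control for full effect; nearly all actives have a fitted effect of over 65% in size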
Summary of the method: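 Human lymphoblastoid cells (2500/well) in complete medium were treated with compounds for 24 hr at 37 C, then intracellular ATP was measured by CellTiter-Glo luminescence. AC50 values came from Hill-equation fits of concentration-response data.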

[16] = Cell Viability - LYMP2-009 (AID 968);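 also: 0% = DMSO alone and the full-kill end = tetraoctylammonium bromide at 92 µM; nearly all actives have a fitted effect of over 55% in size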
[17] = Cell Viability - LYMP2-011 (AID 969);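 also: 0% = DMSO only and full inhibition = 92 µM tetraoctylammonium bromide; nearly all actives have a fitted effect of over 60% in size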
Summary of the method: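 Human lymphoblastoid cells (2500/well) were plated in complete medium, preincubated 5 hr at 37 C, then exposed to compounds for 24 hr at 37 C. Intracellular ATP was read by CellTiter-Glo luminescence, and AC50 came from Hill-equation concentration-response fits.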

[18] = Cell Viability - LYMP2-013 (AID 970);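 also: 0% = DMSO only and full inhibition = tetraoctylammonium bromide control; nearly all actives have a fitted effect of over 55% in size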
Summary of the method: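 Human lymphoblastoid cells, 2500/well, were preincubated 5 hr at 37 C, then treated with compounds for 24 hr at 37 C in complete medium. Intracellular ATP was read by CellTiter-Glo luminescence; AC50 from Hill-equation fits of concentration-response data.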

[19] = Cell Viability - LYMP2-015 (AID 971);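 also: 0% = DMSO only and full effect = 92 µM tetraoctylammonium bromide; nearly all actives have a fitted effect of over 55% in size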
Summary of the method: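 Human lymphoblastoid cells (2500/well) in complete medium were preincubated 5 hr at 37 C, then compound-treated 24 hr at 37 C. Intracellular ATP was read by CellTiter-Glo luminescence after 30 min at room temperature; AC50 came from Hill-equation concentration-response fits.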

[20] = Cell Viability - LYMP2-017 (AID 972); also: % is scaled to controls: 0 for no effect and ±100 for the full control effect; nearly all actives have a fitted effect of over 55% in size
Summary of the method: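 Human lymphoblastoid cells (2500/well) were seeded in complete medium, held 5 hr at 37 C, then exposed to compounds for 24 hr at 37 C. Intracellular ATP was read by CellTiter-Glo luminescence after 30 min at room temperature, with AC50 values from Hill-equation fits.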

[21] = Cell Viability - LYMP2-019 (AID 973)
Summary of the method: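 Human lymphoblastoid cells were seeded at 2500 cells/well, preincubated 5 hr at 37 C, then exposed to compounds for 24 hr at 37 C in complete medium. Intracellular ATP was measured by CellTiter-Glo luminescence; AC50 from Hill fits.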

[22] = Cell Viability - LYMP2-021 (AID 974)
Summary of the method: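 Human lymphoblastoid cells (2500/well) were preincubated 5 hr at 37 C, then exposed to compounds for 24 hr at 37 C in complete medium. Intracellular ATP was read by CellTiter-Glo luminescence; AC50 came from Hill-equation fits of concentration-response data.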

[23] = Cell Viability - LYMP2-025 (AID 976);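 also: plate controls were DMSO only for no effect and tetraoctylammonium bromide control for full effect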
Summary of the method: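 Human lymphoblastoid LYMP2-025 cells (2500/well) were pre-incubated 5 hr at 37 C, then treated with compounds for 24 hr at 37 C in complete medium. Viability was read as intracellular ATP by CellTiter-Glo luminescence; AC50 from Hill fits.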

[24] = Cell Viability - LYMP2-002 (AID 977);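 also: compound exposure lasted 24 h at 37 °C; plate controls were DMSO only for no effect and 92 µM tetraoctylammonium bromide for full effect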
Summary of the method: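 Cytotoxicity is scored as concentration-dependent loss of cellular ATP in a human lymphoblastoid line after 24 hr compound treatment at 37 C. AC50 is obtained by modelling concentration-response data with the Hill equation.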

Sequence of Cytochrome P450 3A4 (Homo sapiens) (P08684 whole entry, looked up): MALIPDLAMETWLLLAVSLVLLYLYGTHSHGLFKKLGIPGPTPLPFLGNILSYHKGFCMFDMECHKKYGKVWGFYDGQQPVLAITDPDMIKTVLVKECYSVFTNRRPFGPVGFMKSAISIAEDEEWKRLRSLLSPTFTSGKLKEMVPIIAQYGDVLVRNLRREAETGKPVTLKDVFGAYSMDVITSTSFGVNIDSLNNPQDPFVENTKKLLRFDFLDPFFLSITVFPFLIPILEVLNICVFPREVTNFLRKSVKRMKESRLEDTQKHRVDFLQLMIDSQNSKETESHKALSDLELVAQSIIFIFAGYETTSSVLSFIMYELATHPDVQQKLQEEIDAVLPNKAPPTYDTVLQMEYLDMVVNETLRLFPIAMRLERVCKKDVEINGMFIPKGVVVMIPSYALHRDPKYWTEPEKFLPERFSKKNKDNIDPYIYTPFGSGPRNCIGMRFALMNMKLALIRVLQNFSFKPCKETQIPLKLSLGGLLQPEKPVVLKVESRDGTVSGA

COC1=CC(=O)OC(CCc2ccccc2)C1 (centres undefined)
inactive: outcome [1] | caspase-3 activation [2] 1.48% | Potency [3] | Potency [4] | Potency [5] | Potency [6] | Potency [7] | outcome [8] | Potency [9] | Potency [10] | Potency [11] | Potency [12] | Potency [13] | Potency [14] | Potency [15] | Potency [16] | Potency [17] | Potency [18] | Potency [19] | Potency [20] | Potency [21] | Potency [22] | Potency [23] | Potency [24]
